VHR inh abs – DUSP3 (human) phosphatase inhibition | P51452 | recombinant VHR phosphatase, pNPP absorbance | inhibition, % at 13.3 µM | 290,000 compounds, 0.52% hits | AID 1654; in the data active = inhibition above about 50%
BH1578 lux ind – inducers of Vibrio cholerae quorum light production without autoinducers; AID 588436; activation, % at 18.7 µM; V. cholerae BH1578 lux reporter, luminescence, 6 h; 350,000 compounds, 0.16% hits; in the data active = activation mostly above about 9.7%, no sharp cut-off
PrPC TRFRET – reduces human prion protein on the cell surface; P04156; cell surface PrPC, TR-FRET read-out; inhibition, % at 13.8 µM; 370,000 compounds, 0.43% hits; AID 720596; in the data active = inhibition above about 24%; also: 0% = median of the test wells and 100% = reference compound wells
Yp Topo-I inh – Y. pestis Topo-I inhibition via cleavage products. activity, % at 10 µM. Y. pestis Topo-I cleavage product accumulation, plate reader. 360,000 compounds, 0.064% hits; in the data active = activity above about 50%, passing the limit was not always enough
MazEF act – increases E. coli MazEF RNase cleavage of RNA; activation, % at 20 µM; P0AE70; AID 504720; FAM/BHQ RNA-DNA oligo cleavage fluorescence, 5 h; 350,000 compounds, 0.32% hits; in the data active = activation above about 50%
CCHF vOTU inh – CCHFV vOTU protease inhibition. Pep-AMC fluorescence. inhibition, % at 11.5 µM. 370,000 compounds, 0.55% hits; in the data active = inhibition above about 30%; also: 0% = vehicle wells with enzyme and 100% = no enzyme wells
PrPC confirm – cell surface PrPC inhibition, TR-FRET confirmation; AID 743200; cell surface PrPC level; 1,500 compounds, 65% hits; inhibition, % at 13.8 µM; shares compounds with PrPC TRFRET; in the data active = inhibition above about 25%
LD9 cytotox – kills or reduces viability of LD9 cells in PrPc counter-screen | 1,500 compounds, 29% hits | AID 743201 | shares compounds with PrPC TRFRET | inhibition, % at 13.8 µM | LD9 cells cytotoxicity, luminescence viability; in the data active = inhibition above about 9.5%
Starred values were filed as active, the others as inactive. A selection: hits, their analogues and other compounds. The true share with any hit is near 1.8%.

`COc1cnc(-c2ccccn2)nc1N(C)c1ccccc1` gave VHR inh abs 9, BH1578 lux ind inactive, PrPC TRFRET 34*, Yp Topo-I inh 4, MazEF act 5, CCHF vOTU inh 8, PrPC confirm 27* and LD9 cytotox 23*.
Screening Cc1cc2ccccc2n1CCNC(=O)c1ccc(S(=O)(=O)N2CCOCC2)cc1 returned VHR inh abs -1, BH1578 lux ind 1, PrPC TRFRET 27*, Yp Topo-I inh 5, MazEF act -2, CCHF vOTU inh -16, PrPC confirm 12 and LD9 cytotox 2.
For COc1ccc2c(c1)CCCN2C(=O)C1CCCN(S(=O)(=O)c2c(C(C)C)cc(C(C)C)cc2C(C)C)C1 (centres undefined) the results were PrPC TRFRET 0 and CCHF vOTU inh 6.
NC(Cc1ccc(Cl)cc1)c1csc(NC(=O)NCC2CCCCC2)n1 (centres undefined) was read as BH1578 lux ind 1, PrPC TRFRET 61*, Yp Topo-I inh -12, CCHF vOTU inh 3, PrPC confirm 42* and LD9 cytotox -2.
CCCN1C(=O)c2[nH]nc(-c3cc(Cl)c(C)cc3O)c2C1c1ccc(O)c(OC)c1 (centres undefined) was read as VHR inh abs 17, BH1578 lux ind 0, PrPC TRFRET 26*, Yp Topo-I inh -8, MazEF act -11, CCHF vOTU inh 21, PrPC confirm 10 and LD9 cytotox -7.
`CCCOP(=O)(OCCC)c1nc(-c2ccccc2)oc1NCc1ccccc1` gave VHR inh abs 8, BH1578 lux ind inactive, PrPC TRFRET 28*, Yp Topo-I inh -11, MazEF act -5, CCHF vOTU inh 10, PrPC confirm 14 and LD9 cytotox -6.
COc1ccc(NC(=O)COC(=O)c2ccc(S(=O)(=O)N(C)c3ccccc3OC)cc2)c(OC)c1 was read as VHR inh abs 34.
CCOC(=O)c1c(N)n(Cc2ccco2)c2nc3ccccc3nc12 was read as VHR inh abs 19, BH1578 lux ind 0, PrPC TRFRET -11, Yp Topo-I inh -9, MazEF act 34 and CCHF vOTU inh -285.
For COC(=O)[C@]12C[C@H](CC(=O)N3CCN(C(=O)c4ccco4)CC3)C(=O)N(CCc3ccc(OC)c(OC)c3)C1=C[C@H](C1CCCC1)O[C@@H]2C the results were PrPC TRFRET -7 and CCHF vOTU inh 1.
Screening C[C@H]1COC(=O)[C@@H](Cc2ccc(F)cc2)C/C=C\C[C@@H](CC(=O)NCCO)C(=O)N1 returned BH1578 lux ind inactive, PrPC TRFRET 0, Yp Topo-I inh 0, MazEF act 3 and CCHF vOTU inh 11.
O=C(CSc1ncnc2ccccc12)Nc1ccc2c(c1)OCCO2 was read as VHR inh abs 9, BH1578 lux ind 0, PrPC TRFRET 40*, Yp Topo-I inh -11, MazEF act 2, CCHF vOTU inh 18, PrPC confirm 50* and LD9 cytotox -6.
Cn1c(=O)cc(OCCCC(=O)Nc2cc(-c3ccncc3)ccn2)c2ccccc21 was read as PrPC TRFRET 27*, PrPC confirm 35* and LD9 cytotox 13*.
Screening O=C1/C(=C\c2ccc3c(c2)OCO3)CCC/C1=C/c1ccc2c(c1)OCO2 returned VHR inh abs 15, BH1578 lux ind 1, PrPC TRFRET -3, Yp Topo-I inh 28, MazEF act -3 and CCHF vOTU inh 10.
`COc1ccc(C)cc1Nc1n[n+](-c2ccccc2)c(-c2ccc(NC(C)=O)cc2)s1` gave VHR inh abs 20, BH1578 lux ind 0, PrPC TRFRET -1, Yp Topo-I inh -9, MazEF act -7 and CCHF vOTU inh -2.
`COc1ccccc1-c1ncn(Cc2cccc(-c3ccccc3)c2)c1CC(C)C` gave PrPC TRFRET 27*, CCHF vOTU inh 23, PrPC confirm 15 and LD9 cytotox 7.
`COc1cccc(NC(=O)c2nc(S(C)(=O)=O)ncc2Cl)c1` gave VHR inh abs 12, BH1578 lux ind inactive, PrPC TRFRET 83*, Yp Topo-I inh -8, MazEF act -5, CCHF vOTU inh 8, PrPC confirm 6 and LD9 cytotox 94*.
For COc1cccc(/C=N/Nc2cc(Cl)nc(C)n2)c1O the results were VHR inh abs 4, BH1578 lux ind -2, PrPC TRFRET 1, Yp Topo-I inh -1, MazEF act 1 and CCHF vOTU inh 10.
For Cc1cc2cc(CNC(=S)NCc3ccccc3)ccc2n1C the results were VHR inh abs 6, BH1578 lux ind 2, PrPC TRFRET 31*, Yp Topo-I inh 2, MazEF act 23, CCHF vOTU inh -3, PrPC confirm 29* and LD9 cytotox -7.
`CN1OC(Cn2cc(C#N)c(=O)n(C)c2=O)CC1c1ccccc1` (centres undefined) gave VHR inh abs 15, BH1578 lux ind -1, PrPC TRFRET 25*, Yp Topo-I inh 0, MazEF act 2, CCHF vOTU inh -7, PrPC confirm 4 and LD9 cytotox 1.
`COc1ccccc1NS(=O)(=O)c1cccc(NC(=O)Nc2ccc(Cl)cc2)c1` gave VHR inh abs 13, BH1578 lux ind 0, PrPC TRFRET 45*, Yp Topo-I inh -9, MazEF act 47, CCHF vOTU inh 13, PrPC confirm 19 and LD9 cytotox 0.
Screening CN(Cc1ccc(Cl)cc1)C(CCc1ccccc1)C(=O)NC1CCCCC1 (centres undefined) returned PrPC TRFRET 9 and CCHF vOTU inh -2.
Cc1cccc(NC(=O)CSc2nnc(-c3ccncc3)n2CC2CCCO2)c1 (centres undefined) was read as VHR inh abs 20, BH1578 lux ind -2, PrPC TRFRET 60*, Yp Topo-I inh 0, MazEF act 10, CCHF vOTU inh 14, PrPC confirm 4 and LD9 cytotox -7.
`C=CCNC(=O)NCC1CCN(Cc2ccc(OC)cc2)CC1` gave PrPC TRFRET -3 and CCHF vOTU inh -3.
For O=C(NCc1ccco1)c1cccc(NC(=O)c2ccco2)c1 the results were VHR inh abs 6, BH1578 lux ind inactive, PrPC TRFRET 20, Yp Topo-I inh 4, MazEF act -25 and CCHF vOTU inh -14.
